Inhibition data for seven molecules are collected here from ChEMBL document CHEMBL1961873, “Compounds: GSK PKIS; Assays: Nanosyn kinase panel” (2012).

As usually defined, the inhibition is the change of the read-out against control, counted positive when it falls.

In assay [1] the target is Rho-associated protein kinase 1 (Homo sapiens) (UniProt Q13464). The note with it: at 1 µM.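 Note: reported values are mean percent inhibition of ROCK1.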
In assay [2] the target is Rho-associated protein kinase 2 (Homo sapiens) (UniProt O75116). The following applies: at 0.1 µM.
Rho-associated protein kinase 2 (Homo sapiens), sequence (O75116 whole entry, looked up): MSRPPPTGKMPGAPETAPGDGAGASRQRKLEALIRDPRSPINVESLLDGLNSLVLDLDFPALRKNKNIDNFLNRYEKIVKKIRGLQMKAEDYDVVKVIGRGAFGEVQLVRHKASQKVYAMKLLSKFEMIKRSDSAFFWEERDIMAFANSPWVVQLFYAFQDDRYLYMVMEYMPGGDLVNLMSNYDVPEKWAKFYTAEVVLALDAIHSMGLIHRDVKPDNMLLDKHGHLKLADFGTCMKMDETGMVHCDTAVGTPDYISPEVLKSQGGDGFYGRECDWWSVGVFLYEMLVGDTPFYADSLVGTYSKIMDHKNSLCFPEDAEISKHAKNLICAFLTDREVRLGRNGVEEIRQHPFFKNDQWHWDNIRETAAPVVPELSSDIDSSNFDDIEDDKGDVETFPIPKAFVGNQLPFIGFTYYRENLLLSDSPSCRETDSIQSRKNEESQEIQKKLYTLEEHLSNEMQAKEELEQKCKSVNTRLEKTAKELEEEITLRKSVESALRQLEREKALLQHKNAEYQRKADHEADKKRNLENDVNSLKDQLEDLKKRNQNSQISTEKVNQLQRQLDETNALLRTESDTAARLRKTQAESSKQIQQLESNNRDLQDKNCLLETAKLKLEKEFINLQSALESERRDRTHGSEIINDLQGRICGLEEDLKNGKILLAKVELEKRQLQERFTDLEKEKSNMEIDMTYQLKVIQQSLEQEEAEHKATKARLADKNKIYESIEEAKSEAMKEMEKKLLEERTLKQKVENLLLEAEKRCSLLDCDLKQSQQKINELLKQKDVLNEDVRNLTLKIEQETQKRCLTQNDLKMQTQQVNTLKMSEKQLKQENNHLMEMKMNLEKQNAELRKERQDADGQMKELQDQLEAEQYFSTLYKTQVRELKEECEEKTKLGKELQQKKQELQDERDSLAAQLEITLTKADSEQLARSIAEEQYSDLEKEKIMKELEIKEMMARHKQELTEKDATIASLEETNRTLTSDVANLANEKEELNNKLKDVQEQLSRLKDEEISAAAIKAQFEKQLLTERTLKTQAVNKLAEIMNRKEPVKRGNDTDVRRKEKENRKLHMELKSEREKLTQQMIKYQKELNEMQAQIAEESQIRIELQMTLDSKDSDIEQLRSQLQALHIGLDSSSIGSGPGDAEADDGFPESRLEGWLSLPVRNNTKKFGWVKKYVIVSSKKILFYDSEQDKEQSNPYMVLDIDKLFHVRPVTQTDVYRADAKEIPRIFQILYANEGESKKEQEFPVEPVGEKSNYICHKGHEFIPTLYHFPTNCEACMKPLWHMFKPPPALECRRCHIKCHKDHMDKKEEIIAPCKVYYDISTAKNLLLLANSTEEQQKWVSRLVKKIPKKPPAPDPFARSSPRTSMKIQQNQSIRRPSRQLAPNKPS
The target is the same in assay [3]. The note with it: at 1 µM.
The target in assay [4] is Ribosomal protein S6 kinase alpha-1 (Homo sapiens) (UniProt Q15418). The following applies: at 0.1 µM.
Ribosomal protein S6 kinase alpha-1 (Homo sapiens), sequence (Q15418 whole entry): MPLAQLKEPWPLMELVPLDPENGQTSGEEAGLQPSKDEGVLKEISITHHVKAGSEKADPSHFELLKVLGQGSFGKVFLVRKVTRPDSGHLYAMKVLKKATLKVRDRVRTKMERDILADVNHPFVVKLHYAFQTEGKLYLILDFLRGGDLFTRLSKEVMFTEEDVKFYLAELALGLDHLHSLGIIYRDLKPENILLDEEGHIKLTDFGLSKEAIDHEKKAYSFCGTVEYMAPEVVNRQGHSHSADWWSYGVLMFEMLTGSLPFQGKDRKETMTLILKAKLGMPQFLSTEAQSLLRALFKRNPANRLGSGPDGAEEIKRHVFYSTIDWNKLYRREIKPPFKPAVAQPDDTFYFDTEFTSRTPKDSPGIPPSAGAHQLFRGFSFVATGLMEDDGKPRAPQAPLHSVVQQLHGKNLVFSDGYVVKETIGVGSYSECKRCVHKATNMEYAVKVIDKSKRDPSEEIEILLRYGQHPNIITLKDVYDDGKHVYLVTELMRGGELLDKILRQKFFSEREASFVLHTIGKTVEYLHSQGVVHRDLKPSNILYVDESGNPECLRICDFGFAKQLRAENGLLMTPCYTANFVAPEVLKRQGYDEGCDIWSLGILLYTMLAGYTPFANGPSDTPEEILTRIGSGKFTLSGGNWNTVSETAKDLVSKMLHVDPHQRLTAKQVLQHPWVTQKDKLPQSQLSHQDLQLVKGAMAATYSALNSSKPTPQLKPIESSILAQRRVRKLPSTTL
Assay [5] has the same target. The following applies: at 1 µM.
Assay [6] addresses Ribosomal protein S6 kinase alpha-3 (Homo sapiens) (UniProt P51812). The note with it: at 0.1 µM.
The target is the same in assay [7]. The note with it: at 1 µM.
The target in assay [8] is Ribosomal protein S6 kinase alpha-2 (Homo sapiens) (UniProt Q15349). The following applies: at 0.1 µM.
Ribosomal protein S6 kinase alpha-2 (Homo sapiens), sequence (Q15349 whole entry): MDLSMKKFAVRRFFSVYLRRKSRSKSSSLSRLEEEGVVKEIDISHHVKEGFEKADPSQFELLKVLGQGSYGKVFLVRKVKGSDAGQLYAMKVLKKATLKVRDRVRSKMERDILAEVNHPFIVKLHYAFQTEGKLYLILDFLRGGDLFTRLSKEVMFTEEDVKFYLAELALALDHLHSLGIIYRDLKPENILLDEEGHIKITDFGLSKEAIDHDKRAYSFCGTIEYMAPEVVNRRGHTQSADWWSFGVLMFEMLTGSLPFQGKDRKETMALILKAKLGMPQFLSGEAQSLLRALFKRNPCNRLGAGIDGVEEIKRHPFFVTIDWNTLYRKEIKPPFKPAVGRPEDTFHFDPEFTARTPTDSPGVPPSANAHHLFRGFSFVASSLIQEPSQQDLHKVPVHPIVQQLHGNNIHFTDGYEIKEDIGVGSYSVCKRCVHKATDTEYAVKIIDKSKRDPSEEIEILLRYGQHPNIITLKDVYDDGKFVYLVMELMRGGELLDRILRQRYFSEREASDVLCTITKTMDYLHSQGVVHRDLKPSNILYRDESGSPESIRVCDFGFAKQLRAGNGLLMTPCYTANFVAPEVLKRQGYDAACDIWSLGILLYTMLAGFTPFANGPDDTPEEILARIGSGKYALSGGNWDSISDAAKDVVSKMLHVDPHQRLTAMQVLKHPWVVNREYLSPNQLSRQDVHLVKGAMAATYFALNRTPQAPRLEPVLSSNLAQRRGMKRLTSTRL
For assay [9] the target is unchanged. The note with it: at 1 µM.
Assay [10] deals with Ribosomal protein S6 kinase alpha-6 (Homo sapiens) (UniProt Q9UK32). The note with it: at 0.1 µM.
Assay [11] has the same target. The following applies: at 1 µM.
Assay [12] concerns the target T1, Serine/threonine-protein kinase Sgk1 (Homo sapiens) (UniProt O00141).
T1 sequence (whole entry): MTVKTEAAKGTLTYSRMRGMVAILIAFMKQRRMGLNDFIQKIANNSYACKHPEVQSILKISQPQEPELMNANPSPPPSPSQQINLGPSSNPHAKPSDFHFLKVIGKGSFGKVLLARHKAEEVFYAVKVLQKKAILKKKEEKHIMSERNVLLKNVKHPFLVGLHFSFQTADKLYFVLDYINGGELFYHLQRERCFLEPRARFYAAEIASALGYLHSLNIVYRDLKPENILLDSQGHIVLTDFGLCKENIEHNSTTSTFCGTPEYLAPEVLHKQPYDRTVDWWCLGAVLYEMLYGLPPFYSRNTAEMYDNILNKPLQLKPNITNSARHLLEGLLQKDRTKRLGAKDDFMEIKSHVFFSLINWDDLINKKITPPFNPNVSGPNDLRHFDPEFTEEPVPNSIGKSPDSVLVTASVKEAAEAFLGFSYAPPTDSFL
The note with it: at 0.1 µM.

In assay [13] the target is T1, Serine/threonine-protein kinase Sgk1 (Homo sapiens). The following applies: at 1 µM.
The target in assay [14] is T2, Serine/threonine-protein kinase Sgk2 (Homo sapiens) (UniProt Q9HBY8).
T2 sequence (whole entry): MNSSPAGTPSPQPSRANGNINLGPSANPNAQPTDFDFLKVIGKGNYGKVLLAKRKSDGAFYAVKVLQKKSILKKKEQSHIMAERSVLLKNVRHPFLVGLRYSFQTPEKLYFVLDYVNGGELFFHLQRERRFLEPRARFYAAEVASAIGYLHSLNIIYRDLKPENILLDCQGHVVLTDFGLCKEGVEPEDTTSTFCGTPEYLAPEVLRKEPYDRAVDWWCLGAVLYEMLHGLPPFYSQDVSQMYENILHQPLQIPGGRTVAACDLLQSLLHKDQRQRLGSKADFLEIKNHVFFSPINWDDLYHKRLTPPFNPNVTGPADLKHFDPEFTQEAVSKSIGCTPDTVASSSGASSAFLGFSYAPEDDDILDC
The note with it: at 0.1 µM.

Assay [15] deals with T2, Serine/threonine-protein kinase Sgk2 (Homo sapiens). The following applies: at 1 µM.
Assay [16] concerns the target T3, Serine/threonine-protein kinase Sgk3 (Homo sapiens) (UniProt Q96BR1).
T3 sequence (whole entry): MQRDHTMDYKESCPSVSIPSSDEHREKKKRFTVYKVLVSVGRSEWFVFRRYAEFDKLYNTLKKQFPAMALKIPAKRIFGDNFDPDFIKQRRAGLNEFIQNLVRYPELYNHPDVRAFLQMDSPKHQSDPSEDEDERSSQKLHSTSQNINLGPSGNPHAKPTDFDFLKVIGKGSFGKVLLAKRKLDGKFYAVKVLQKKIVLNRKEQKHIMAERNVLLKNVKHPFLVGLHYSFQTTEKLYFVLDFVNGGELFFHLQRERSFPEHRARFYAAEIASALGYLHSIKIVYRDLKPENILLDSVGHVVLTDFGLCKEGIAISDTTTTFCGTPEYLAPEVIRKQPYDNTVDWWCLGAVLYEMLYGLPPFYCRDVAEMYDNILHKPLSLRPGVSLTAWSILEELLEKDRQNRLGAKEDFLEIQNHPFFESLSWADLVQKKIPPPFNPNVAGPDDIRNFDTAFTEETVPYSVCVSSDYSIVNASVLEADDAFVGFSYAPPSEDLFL
The following applies: at 0.1 µM.

The target in assay [17] is T3, Serine/threonine-protein kinase Sgk3 (Homo sapiens). The note with it: at 1 µM.
The target of assay [18] is 5'-AMP-activated protein kinase catalytic subunit alpha-1 (Homo sapiens) (UniProt Q13131). The note with it: at 0.1 µM.
5'-AMP-activated protein kinase catalytic subunit alpha-1 (Homo sapiens), sequence (Q13131 whole entry, looked up): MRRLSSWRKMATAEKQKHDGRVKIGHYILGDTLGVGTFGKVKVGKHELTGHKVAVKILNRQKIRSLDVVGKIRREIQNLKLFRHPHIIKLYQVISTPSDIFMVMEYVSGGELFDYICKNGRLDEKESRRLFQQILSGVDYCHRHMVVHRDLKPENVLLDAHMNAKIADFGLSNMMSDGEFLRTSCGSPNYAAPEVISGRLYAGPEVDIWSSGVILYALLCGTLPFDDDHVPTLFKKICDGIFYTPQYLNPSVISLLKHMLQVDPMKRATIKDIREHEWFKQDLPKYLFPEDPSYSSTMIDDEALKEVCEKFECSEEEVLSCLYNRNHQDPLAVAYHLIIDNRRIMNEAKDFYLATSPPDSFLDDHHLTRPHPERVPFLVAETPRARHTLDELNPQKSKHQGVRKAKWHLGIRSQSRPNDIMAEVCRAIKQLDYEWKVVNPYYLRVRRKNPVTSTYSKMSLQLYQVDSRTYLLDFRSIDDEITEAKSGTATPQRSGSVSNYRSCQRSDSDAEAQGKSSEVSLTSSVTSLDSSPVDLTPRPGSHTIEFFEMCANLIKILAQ
Assay [19] has the same target. The note with it: at 1 µM.
For assay [20], the target named is 5'-AMP-activated protein kinase catalytic subunit alpha-2 (Homo sapiens) (UniProt P54646). The note with it: at 0.1 µM.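 Note: mean inhibition measured on the AMPK complex of alpha2, beta1 and gamma1 subunits.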
5'-AMP-activated protein kinase catalytic subunit alpha-2 (Homo sapiens), sequence (P54646 whole entry, looked up): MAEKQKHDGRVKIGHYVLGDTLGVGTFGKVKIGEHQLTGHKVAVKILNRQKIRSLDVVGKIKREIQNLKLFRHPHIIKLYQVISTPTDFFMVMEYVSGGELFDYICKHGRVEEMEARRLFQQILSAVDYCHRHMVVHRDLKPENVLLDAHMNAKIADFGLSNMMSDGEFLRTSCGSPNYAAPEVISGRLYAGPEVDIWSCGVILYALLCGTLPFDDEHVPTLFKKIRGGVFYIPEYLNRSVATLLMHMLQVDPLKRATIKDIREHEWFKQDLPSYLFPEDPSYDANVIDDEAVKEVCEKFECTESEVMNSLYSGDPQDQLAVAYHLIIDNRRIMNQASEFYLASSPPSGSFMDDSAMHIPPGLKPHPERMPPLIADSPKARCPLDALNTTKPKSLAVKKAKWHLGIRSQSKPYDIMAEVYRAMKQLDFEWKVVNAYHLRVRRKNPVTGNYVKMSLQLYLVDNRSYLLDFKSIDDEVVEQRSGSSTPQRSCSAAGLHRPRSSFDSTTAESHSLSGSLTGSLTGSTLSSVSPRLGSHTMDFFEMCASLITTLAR

Ribosomal protein S6 kinase alpha-3 (Homo sapiens), sequence (P51812 whole entry): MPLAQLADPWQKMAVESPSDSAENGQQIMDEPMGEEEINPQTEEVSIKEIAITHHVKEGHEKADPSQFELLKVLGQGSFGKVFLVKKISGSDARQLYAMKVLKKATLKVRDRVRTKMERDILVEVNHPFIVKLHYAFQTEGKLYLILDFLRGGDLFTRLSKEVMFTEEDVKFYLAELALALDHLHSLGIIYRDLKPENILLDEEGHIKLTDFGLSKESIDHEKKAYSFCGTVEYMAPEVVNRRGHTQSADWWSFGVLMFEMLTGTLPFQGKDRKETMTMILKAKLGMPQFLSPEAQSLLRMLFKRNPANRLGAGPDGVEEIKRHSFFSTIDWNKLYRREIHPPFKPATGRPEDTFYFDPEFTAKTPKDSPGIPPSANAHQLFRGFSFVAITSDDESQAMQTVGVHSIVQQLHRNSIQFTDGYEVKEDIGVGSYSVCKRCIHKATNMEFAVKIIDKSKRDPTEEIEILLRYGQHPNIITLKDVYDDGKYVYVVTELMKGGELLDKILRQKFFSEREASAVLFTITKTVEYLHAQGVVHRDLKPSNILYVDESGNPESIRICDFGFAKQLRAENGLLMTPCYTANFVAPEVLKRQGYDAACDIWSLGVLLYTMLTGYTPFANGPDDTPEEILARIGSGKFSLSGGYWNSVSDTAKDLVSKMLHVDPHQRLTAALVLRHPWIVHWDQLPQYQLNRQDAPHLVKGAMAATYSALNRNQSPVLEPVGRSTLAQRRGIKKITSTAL

For `O=S(=O)(CCOCc1ccc(-c2ccc3ncnc(Nc4ccc(OCc5cccc(F)c5)c(Cl)c4)c3c2)o1)c1ccccc1`, the inhibition in assay [1] is 3.68%; in assay [2] it was 1.09%; in assay [3] it was 6.38%; in assay [4], -1.65%; in assay [5], 1.43%; in assay [6], -0.82%. Moreover, the inhibition is 1.23% in assay [7]; -0.87% in assay [8]; 1.09% in [9]; -1.59% in assay [10]; -0.62% in assay [11]; 1.34% in assay [12]. The inhibition in [13] is 2.27%; in [14], 3.28%; in assay [15], -0.92%; in assay [16], 3.38%; in [17], 1.38%; in [18], -0.69%. The inhibition came out at 1.2% in assay [19] and 4.55% in assay [20].
Consider `COc1cc2ncn(-c3cc(OCc4ccccc4S(C)(=O)=O)c(C#N)s3)c2cc1OC`, for which the inhibition in [1] worked out at 6.5%; in [2], 5.73%; in assay [3], 6.61%; in assay [4], 5.57%; in assay [5], 14%; in assay [6], 5.02%. Besides, the inhibition amounted to 13.7% in [7]; 3.37% in assay [8]; 10.2% in assay [9]; 3.14% in [10]; 16.4% in assay [11]; 2.34% in assay [12]. Besides, the inhibition in assay [13] was 4.47%; in assay [14], 2.96%; in assay [15], 4.38%; in assay [16], 4.43%; in [17] it was 4.05%; in [18], 33.4%. Also, the inhibition amounted to 74.6% in [19] and 5.84% in [20].
On to `N#Cc1cccc(Nc2nccc(-c3cnn4ncccc34)n2)c1`, for which the inhibition was found to be 5.33% in assay [1]; 3.28% in assay [2]; 12.4% in [3]; 2.54% in assay [4]; 7.07% in assay [5]; 0.17% in assay [6]. Moreover, the inhibition was 4.03% in assay [7]; 2.01% in [8]; 4.16% in assay [9]; 1.51% in [10]; 8.8% in assay [11]; 2.22% in assay [12]. Besides, the inhibition was found to be 10.4% in assay [13]; 4.89% in assay [14]; 5.14% in assay [15]; 5.14% in assay [16]; 7.33% in assay [17]; 2.67% in assay [18]. Besides, the inhibition worked out at 10.4% in assay [19] and 2.03% in assay [20].
Consider `Nc1nccc(-c2c(-c3ccc(F)cc3)nn3cc(C(F)(F)F)ccc23)n1`, for which the inhibition in assay [1] was -0.27%; in assay [2], -1.57%; in assay [3] it was 0.18%; in assay [4], 0.48%; in assay [5], 0.53%; in assay [6] it was -0.83%. Besides, the inhibition in assay [7] is -1.02%; in assay [8] it was 0.95%; in assay [9] it was 0.63%; in assay [10], -1.83%; in assay [11] it was -1.48%; in assay [12], 1.36%. Besides, the inhibition is 0.06% in assay [13]; 2.28% in assay [14]; -4.03% in [15]; 3.01% in [16]; -3.28% in assay [17]; -1.23% in assay [18]. For the same molecule, the inhibition in [19] was -0.36%; in assay [20], 0.94%.
Consider `O=C1Nc2ccccc2/C1=C/Nc1ccc2[nH]c(=O)[nH]c2c1`, for which the inhibition in assay [1] is 4.42%; in assay [2] it was 3.76%; in assay [3], 13.7%; in assay [4], 3.61%; in [5] it was 20.9%; in assay [6], 2.19%. Besides, the inhibition amounted to 14.7% in assay [7]; 4.19% in assay [8]; 20.5% in [9]; 2.19% in assay [10]; 16.3% in assay [11]; 5.08% in assay [12]. The inhibition in assay [13] came to 22.7%; in assay [14], 1.44%; in assay [15] it was 13.4%; in assay [16], 3.83%; in [17], 9.07%; in assay [18] it was 6.25%. Further, the figures for the inhibition in [19] and in assay [20] were 20% and 4.32%, respectively.
Consider `CS(=O)(=O)CCNCc1nc(-c2ccc3ncnc(Nc4ccc(OCc5cccc(C(F)(F)F)c5)cc4)c3c2)cs1`, for which the inhibition is -0.55% in assay [1]; 0.87% in [2]; 1.92% in assay [3]; -1.01% in assay [4]; 0.29% in assay [5]; 1.21% in [6]. Further, the inhibition in [7] is 1.84%; in assay [8], 1.45%; in assay [9], 2.09%; in assay [10], 0.32%; in assay [11], 0.37%; in [12], -0.21%. For the same molecule, the inhibition in [13] is -1.85%; in [14], 3.52%; in [15], 2.19%; in assay [16] it was 1.04%; in [17], 1.17%; in assay [18] it was 1.78%. Besides, the results for the inhibition in assay [19] and in assay [20] were 2.03% and 3.05%, respectively.
On to `Oc1cccc(-c2nc(-c3ccccc3)[nH]c2-c2ccncc2)c1`, for which the inhibition in assay [1] turned out to be 1.51%; in assay [2] it was 3.56%; in assay [3], 6.34%; in [4], 2.58%; in assay [5], 3.62%; in assay [6] it was 1.36%. Besides, the inhibition was 2.76% in assay [7]; 1.27% in [8]; 3.22% in assay [9]; 2.27% in assay [10]; 2.67% in assay [11]; 0.98% in assay [12]. Besides, the inhibition in assay [13] was 4.8%; in assay [14], 1.32%; in [15], 4.97%; in [16], 3.71%; in assay [17], 1.35%; in [18], 2.62%. For the same molecule, the inhibition came out at 3.13% in assay [19] and 3.23% in assay [20].
